EPAC2 ag = qHTS for Agonist of cAMP-regulated guanine nucleotide exchange factor 4 (EPAC2): primary screen | hit rate 0.079% among 360,000 | Rap guanine nucleotide exchange factor 4 (Homo sapiens), Q8WZA2 | EPAC2 activation, biochemical qHTS; response scale: 100% = 6.5 mM cAMP response | AID 720711, 2013 | Potency, µM (highest dose often 154 µM), hits mostly activators; note: nearly all actives have a fitted effect of over 50% in size
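Guanine nucleotide exchange by EPAC2 is measured as reduced fluorescence of BODIPY-GDP once it is released from 250 nM Rap1B. Plates are read kinetically for 30 min at room temperature; results are scaled to 6.5 mM cAMP.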
EPAC2 antag = qHTS for Antagonist of cAMP-regulated guanine nucleotide exchange factor 2 (EPAC2): primary screen | Potency, µM (series often up to 114 µM), actives largely listed as inhibitors | EPAC2 GEF exchange of Rap1B-BODIPY-GDP, fluorescence | Rap guanine nucleotide exchange factor 4 (Homo sapiens), Q8WZA2 | AID 720708, 2013 | hit rate 0.18% among 360,000; note: nearly all actives have a fitted effect of over 45% in size
USP1-UAF1 inh = Inhibitors of USP1/UAF1: Primary Screen; Ubiquitin carboxyl-terminal hydrolase 1 (Homo sapiens), O94782; recombinant USP1/UAF1, Ub-Rhodamine cleavage fluorescence; Potency, µM (series often up to 57.1 µM), actives largely listed as inhibitors; hit rate 0.23% among 390,000; AID 743255, 2014; note: nearly all actives have a fitted effect of over 60% in size
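In this screen, compounds sit with the deubiquitinase complex (1nM) for 15 min at room temperature before Ub-Rho is added at 150nM final. Fluorescence rise is then followed for 6 reads every 60 seconds.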
Coupling enz = qHTS Assay for Inhibitors of Fructose-1,6-bisphosphate Aldolase from Giardia Lamblia: Coupling assay counterscreen; hit rate 0.67% among 290,000; coupling enzyme system counterscreen, AmpLite Red fluorescence; activity change, negative = inhibition, % at 58.2 µM, hits read low; AID 2472, 2010; in the data active = activity change below about -30%
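Counterscreen of the coupled detection system alone, without aldolase: glyceraldehyde-3-phosphate coupling enzymes plus AmpLite Red readout. Compounds at 57.5 uM final, 10 min RT preincubation, 20 min RT reaction, fluorescence 525/598 nm.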
EPAC1 ag = qHTS for Agonist of cAMP-regulated guanine nucleotide exchange factor 3 (EPAC1): primary screen. Rap guanine nucleotide exchange factor 3 (Homo sapiens), O95398. EPAC1 agonist qHTS, biochemical assay; response scale: 100% = response to 6.5 mM cAMP. Potency, µM (doses to about 154 µM), usual class: activators. hit rate 0.073% among 360,000; note: nearly all actives have a fitted effect of over 60% in size
Target sequence (O95398 whole entry, looked up): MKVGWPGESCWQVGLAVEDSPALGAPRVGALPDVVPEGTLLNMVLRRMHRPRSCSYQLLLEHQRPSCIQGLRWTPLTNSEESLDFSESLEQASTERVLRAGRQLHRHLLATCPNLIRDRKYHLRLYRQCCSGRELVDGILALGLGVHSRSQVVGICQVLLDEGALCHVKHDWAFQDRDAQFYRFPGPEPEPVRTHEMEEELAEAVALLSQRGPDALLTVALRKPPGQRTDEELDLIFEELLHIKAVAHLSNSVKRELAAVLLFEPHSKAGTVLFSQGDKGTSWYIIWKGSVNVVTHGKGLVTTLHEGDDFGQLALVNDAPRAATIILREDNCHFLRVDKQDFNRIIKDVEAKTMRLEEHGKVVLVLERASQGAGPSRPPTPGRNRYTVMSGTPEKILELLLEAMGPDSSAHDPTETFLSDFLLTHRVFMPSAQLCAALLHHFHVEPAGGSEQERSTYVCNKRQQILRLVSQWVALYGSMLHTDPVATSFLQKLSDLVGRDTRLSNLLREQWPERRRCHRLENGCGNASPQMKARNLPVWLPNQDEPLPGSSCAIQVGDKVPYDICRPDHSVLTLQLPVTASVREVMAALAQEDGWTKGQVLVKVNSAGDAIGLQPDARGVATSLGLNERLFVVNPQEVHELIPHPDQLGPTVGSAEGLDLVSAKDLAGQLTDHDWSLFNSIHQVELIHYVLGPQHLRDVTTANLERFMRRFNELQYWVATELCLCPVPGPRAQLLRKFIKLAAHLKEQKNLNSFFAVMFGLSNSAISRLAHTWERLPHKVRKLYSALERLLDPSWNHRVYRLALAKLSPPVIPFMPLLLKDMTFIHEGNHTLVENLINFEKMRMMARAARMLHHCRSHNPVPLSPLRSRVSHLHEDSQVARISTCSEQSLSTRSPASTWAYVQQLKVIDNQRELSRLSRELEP
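Multi-concentration qHTS readout: loss of Rap1B-bound BODIPY-GDP fluorescence driven by 100 nM EPAC1 with excess GDP (50 uM), monitored kinetically at room temperature; agonist response expressed relative to 6.5 mM cAMP.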
EPAC1 antag = qHTS for Antagonist of cAMP-regulated guanine nucleotide exchange factor 3 (EPAC1): primary screen; Rap guanine nucleotide exchange factor 3 (Homo sapiens), O95398; EPAC1 GEF assay, Rap1b-BODIPY-GDP exchange fluorescence; Potency, µM (titrated, usually from 115 µM), usual class: inhibitors; hit rate 0.14% among 360,000; note: nearly all actives have a fitted effect of over 50% in size
A number is an active result. Hits are enriched below; roughly 0.87% of the tested compounds scored in any of these assays. Unless noted, calls come from the whole dose curve; as a rule, active = well fitted curve in the direction sought with a large enough effect; inconclusive = small, poorly fitted or top-dose-only effect, or another doubt; inactive = no such curve, though single readings can be large; an effect the other way counts as inactive or inconclusive.

Results for CC(=O)c1cccc(CN2CCCCC2C(=O)Nc2ccc(Oc3ccccc3)nc2)c1 (stereo not given) ?
EPAC2 ag: inactive; EPAC2 antag: inactive; USP1-UAF1 inh: inactive; EPAC1 ag: inactive; EPAC1 antag: inactive

What do the screens show for `CCOC(=O)CN1C(=O)S/C(=C/c2ccc(N3CCCCC3)o2)C1=O`?
EPAC2 ag: inactive; EPAC2 antag: inactive; USP1-UAF1 inh: inconclusive; Coupling enz: inactive; EPAC1 ag: inactive; EPAC1 antag: inactive

What do the screens show for `Cc1ccc(S(=O)(=O)c2cn(C)c3cc(N4CCCC4)c(F)cc3c2=O)c(C)c1`?
USP1-UAF1 inh: inactive

Results for COC(=O)c1c(NS(=O)(=O)c2ccccc2)csc1C ?
EPAC2 ag: inactive; EPAC2 antag: inactive; USP1-UAF1 inh: inactive; Coupling enz: -34; EPAC1 ag: inactive; EPAC1 antag: inactive

How did CCOc1cccc(CNc2ccc(O)cc2)c1OCc1ccc(Cl)cc1 do in these assays?
EPAC2 ag: inactive; EPAC2 antag: 35µM; USP1-UAF1 inh: 25µM; Coupling enz: -51; EPAC1 ag: inactive; EPAC1 antag: 25µM

How did COc1cc(/C=C/C(=O)O)ccc1O do in these assays?
EPAC2 ag: inactive; EPAC2 antag: inactive; USP1-UAF1 inh: inactive; Coupling enz: inactive; EPAC1 ag: inactive; EPAC1 antag: inactive

What do the screens show for `COc1cccc(N2CCN(C(=O)C3CCN(S(=O)(=O)c4c(C)noc4C)CC3)CC2)c1`?
USP1-UAF1 inh: inactive

What do the screens show for `CCc1noc(C)c1C(=O)Nc1nc2c(C)cc(C)cc2s1`?
EPAC2 ag: inactive; EPAC2 antag: inactive; USP1-UAF1 inh: inactive; EPAC1 ag: 89µM; EPAC1 antag: inactive

Results for Cc1ccc(NC(=O)CNNC(=O)c2cccc([N+](=O)[O-])c2)cc1[N+](=O)[O-] ?
EPAC2 ag: inactive; EPAC2 antag: inactive; USP1-UAF1 inh: inactive; EPAC1 ag: inactive; EPAC1 antag: inactive

Results for CCOc1ccc(NC2=C(OC)C(=O)c3ccccc3C2=O)cc1 ?
EPAC2 ag: inactive; EPAC2 antag: inactive; USP1-UAF1 inh: inconclusive; Coupling enz: inactive; EPAC1 ag: inactive; EPAC1 antag: inactive

Results for CCC(C(=O)Nc1cc(Cl)c(OC)cc1OC)c1ccccc1 (stereo not given) ?
EPAC2 ag: inactive; EPAC2 antag: inactive; USP1-UAF1 inh: inactive; Coupling enz: inactive; EPAC1 ag: inactive; EPAC1 antag: inactive

How did NC(Cc1ccc(O)c(O)c1)C(=O)O (stereo not given) do in these assays?
Coupling enz: -30.4

How did CCOC(=O)c1c(C)sc(-c2c(-c3ccc(OC)c(F)c3)[nH]c3[nH]c(=O)[nH]c(=O)c23)c1O do in these assays?
USP1-UAF1 inh: inactive

Results for O=S(=O)(c1ccccc1)N1CCN=C1SCc1ccc(Cl)c(Cl)c1 ?
EPAC2 ag: inactive; EPAC2 antag: inactive; USP1-UAF1 inh: inactive; Coupling enz: inactive; EPAC1 ag: inactive; EPAC1 antag: inactive

Results for Cc1[nH]n(-c2ncc(-c3ccccc3)s2)c(=O)c1C(c1ccc(Br)cc1)C(C#N)C#N (stereo not given) ?
EPAC2 ag: inactive; EPAC2 antag: inactive; USP1-UAF1 inh: inactive; Coupling enz: inactive; EPAC1 ag: inactive; EPAC1 antag: 16µM

Results for O=C(CCCOc1ccc(Cl)cc1Cl)N/N=C/c1ccccc1 ?
EPAC2 ag: inactive; EPAC2 antag: inactive; USP1-UAF1 inh: inactive; Coupling enz: -48; EPAC1 ag: inactive; EPAC1 antag: inactive

How did Cc1ccccc1CC1(CO)CCCN(C(=O)c2cc(Cl)ccc2F)C1 (stereo not given) do in these assays?
EPAC2 ag: inactive; EPAC2 antag: inactive; USP1-UAF1 inh: inactive; Coupling enz: inactive; EPAC1 ag: inactive; EPAC1 antag: inactive

What do the screens show for `Cc1[nH][nH]c(=O)c1C(c1ccc(-c2ccc(Cl)cc2Cl)o1)c1c(C)[nH][nH]c1=O`?
Coupling enz: -58

What do the screens show for `N#Cc1ccc(NC(=O)c2nc(-c3ccccc3)n(-c3ccccc3)n2)cc1`?
EPAC2 ag: inactive; EPAC2 antag: inactive; USP1-UAF1 inh: inactive; Coupling enz: -38; EPAC1 ag: inactive; EPAC1 antag: inactive

Results for COC(=O)C(c1ccc(OC)c(OC)c1)C1c2ccccc2C=C(C)N1C(=O)OC (stereo not given) ?
Coupling enz: inactive

Results for CCOc1cc(/C=C/C(=O)c2ccc(OC)c(CN3CCOCC3)c2)cc(Br)c1O ?
EPAC2 ag: inactive; EPAC2 antag: inactive; USP1-UAF1 inh: 35µM; Coupling enz: inactive; EPAC1 ag: inactive; EPAC1 antag: inactive

How did O=C(O)c1ccc2nc(-c3ccco3)c(-c3ccco3)nc2c1 do in these assays?
EPAC2 ag: inactive; EPAC2 antag: inactive; USP1-UAF1 inh: inactive; Coupling enz: -35.4; EPAC1 ag: inactive; EPAC1 antag: inactive

Results for CCCc1[nH]c2ccc(C#N)cc2c1CCC ?
EPAC2 ag: inactive; EPAC2 antag: 28µM; USP1-UAF1 inh: inactive; Coupling enz: inactive; EPAC1 ag: inactive; EPAC1 antag: inactive

How did CC(=Nc1ccc(C)cc1C)c1sc2ccccc2c1O do in these assays?
EPAC2 ag: inconclusive; EPAC2 antag: inactive; USP1-UAF1 inh: 35µM; Coupling enz: inactive; EPAC1 ag: inactive; EPAC1 antag: inactive

Results for CCOC(=O)c1c(C)oc2ncnc(Nc3ccc(OC)c(OC)c3)c12 ?
USP1-UAF1 inh: inactive

Results for CCOC(=O)c1c(C)sc(-c2c(-c3ccc(OC)c(F)c3)[nH]c3c2c(=O)[nH]c(=O)n3C)c1O ?
USP1-UAF1 inh: 22µM

Results for O=C1c2ccccc2C(=O)c2[nH]cnc21 ?
EPAC2 ag: inactive; EPAC2 antag: inactive; USP1-UAF1 inh: inactive; Coupling enz: inactive; EPAC1 ag: inactive; EPAC1 antag: inactive

Compound activity: PubChem BioAssay, National Center for Advancing Translational Sciences (NCATS)
